Screening data (PubChem BioAssay)
KB-V1 cytotox: qHTS assay for MDR1-selective chemotherapeutics: Primary screen using the drug-selected MDR subline cells KB-V1; KB-V1 MDR cells viability, CellTiter-Glo, 72 h; Potency, µM (highest dose often 46.1 µM), most hits filed as cytotoxic; hit rate 3.4% among 400,000; AID 1347076, 2019; note: % is set by controls: 0 for no effect and ±100 for the full control effect; nearly all actives have a fitted effect of over 60% in size
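Drug-selected KB-V1 cells, grown in DMEM lacking phenol red with 10% FBS, receive compound titrations; after three days at 37 degrees C, surviving cell ATP is quantified by CellTiter-Glo luminescence and responses normalized and curve-fitted.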
SW480 rereplic: A quantitative high throughput screen for small molecules that induce DNA re-replication in SW480 colon adenocarcinoma cells. SW480 DNA re-replication, Hoechst DNA content imaging, 48 h. Potency, µM (titrated, usually from 46.1 µM), for inactives: top-dose re-replication activation, hits mostly activators. hit rate 1.8% among 340,000. AID 624297, 2012; note: % of control where 0% means no effect; nearly all actives have a fitted effect of over 55% in size
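Cells (250 per well) received 23 nL compound or DMSO by pin tool and were kept 48 hr at 37 C, 5% CO2. Nuclei were then stained with Hoechst for 40 min and scanned for DNA content.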
Gal4-VP16 FLuc: VP16 counterscreen qHTS for inhibitors of ROR gamma transcriptional activity | Drosophila S2 Gal4-VP16 UAS-luciferase, luminescence, 20 h | Potency, µM (series often up to 53.6 µM), for inactives: at the top dose activity, negative = inhibition, usual class: inhibitors | hit rate 3.5% among 310,000 | AID 2546, 2010;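 note: Gal4-VP16 expression switched on by copper sulfate through the metallothionein promoter; % is set by controls: 0 for no effect and ±100 for the full control effect; nearly all actives have a fitted effect of over 50% in size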
RORg inh: qHTS for inhibitors of ROR gamma transcriptional activity | Drosophila S2 Gal4-RORgamma UAS-luciferase reporter, 20 h | Potency, µM (titrated, usually from 53.6 µM), for the others: at the top dose activity change, negative = inhibition, actives largely listed as inhibitors | hit rate 5.4% among 310,000 | AID 2551, 2010; note: % is set by controls: 0 for no effect and ±100 for the full control effect; nearly all actives have a fitted effect of over 60% in size
Target sequence (P51450 whole entry, looked up, the tested form may be a part): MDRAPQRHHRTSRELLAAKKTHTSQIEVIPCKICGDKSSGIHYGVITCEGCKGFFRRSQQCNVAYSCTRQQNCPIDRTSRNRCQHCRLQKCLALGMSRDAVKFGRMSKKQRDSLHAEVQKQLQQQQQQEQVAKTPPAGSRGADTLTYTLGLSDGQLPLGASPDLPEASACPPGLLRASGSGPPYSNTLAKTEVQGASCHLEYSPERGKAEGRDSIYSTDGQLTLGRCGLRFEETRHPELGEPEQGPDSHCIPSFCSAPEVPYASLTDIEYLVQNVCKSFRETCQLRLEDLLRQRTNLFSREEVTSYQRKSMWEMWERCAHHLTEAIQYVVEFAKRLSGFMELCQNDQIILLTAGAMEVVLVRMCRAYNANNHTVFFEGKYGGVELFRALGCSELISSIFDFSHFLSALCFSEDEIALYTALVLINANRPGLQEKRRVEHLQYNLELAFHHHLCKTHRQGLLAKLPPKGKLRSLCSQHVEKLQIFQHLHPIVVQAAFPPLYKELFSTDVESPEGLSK
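Stably transfected Drosophila Schneider cells are the test system, with ROR gamma fused to Gal4 and luciferase under UAS control; luminescence is read after 20 hr of 700 uM copper sulfate induction at ambient temperature.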
MCF10A rereplic: A quantitative high throughput screen for small molecules that induce DNA re-replication in MCF 10a normal breast cells; Potency, µM (doses to about 46.1 µM), without a hit: top-dose activity, positive = re-replication, most hits filed as activators; MCF 10A DNA re-replication, Hoechst nuclear intensity, 48 h; hit rate 2.9% among 350,000; AID 624296, 2012; note: % of control where 0% means no effect; nearly all actives have a fitted effect of over 50% in size
KB-3-1 tox: qHTS assay for MDR1-selective chemotherapeutics: Primary screen using the parental adenocarcinoma cell KB-3-1; KB-3-1 viability, CellTiter-Glo ATP luminescence, 72 h; AID 1347075, 2019; Potency, µM (highest dose often 46.1 µM), usual class: cytotoxic; hit rate 1.4% among 400,000; note: % is set by controls: 0 for no effect and ±100 for the full control effect; nearly all actives have a fitted effect of over 60% in size
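KB-3-1 parental drug-naive adenocarcinoma cells in DMEM/10% FBS, incubated 72 h at 37 C with pin-transferred compounds across a concentration series. Viability by CellTiter-Glo luminescence; concentration-response curves fitted after normalization.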
The depositor's hits bear a star; i = inactive; ? = inconclusive; / = not tested or not shown; [ ] = remark or other dose. Hits are enriched below; roughly 10% of the tested compounds scored in any of these assays. Calls come from the whole dose curve; as a rule, active = well fitted curve in the direction sought with a large enough effect; inconclusive = small, poorly fitted or top-dose-only effect, or another doubt; inactive = no such curve, though single readings can be large; an effect the other way counts as inactive or inconclusive. Potency is the fitted concentration of half-maximal effect.

SMILES	KB-V1 cytotox	SW480 rereplic	Gal4-VP16 FLuc	RORg inh	MCF10A rereplic	KB-3-1 tox
Cc1ccc(-c2c(C)n3c4c(=O)n(C)c(=O)n(C)c4nc3n2CCCO)cc1	6.5µM*	/	/	/	/	?
O=C(O)COc1ccc(Br)cc1/C=N\Nc1ccccn1	?	18%	-21%	2.2µM*	0%	i
N#Cc1c(N)n(CCNC(=O)c2ccc(Cl)cc2)c2nc3ccccc3nc12	i	?	-19%	-26%	18µM*	i
CCC(C)NC(=O)CSc1nc2ccccc2c(=O)n1Cc1ccc(OC)cc1 (centres undefined)	i	-4%	10µM*	8%	3%	i
C=CCn1c(=O)c2c3c(sc2n2c(Nc4ccc(C(=O)OCC)cc4)nnc12)CCCC3	i	13µM*	-6%	-13%	11%	i
Cc1ccccc1-c1cc2nc(NCc3ccccc3F)n(C)c(=O)c2s1	i	/	/	/	/	i
N#Cc1ccc(CSc2nc3c(c(=O)[nH]2)CCC3)cc1	i	/	/	/	/	i
COc1ccc(OCC(=O)N(Cc2cccc(OC)c2)C2CCS(=O)(=O)C2)cc1 (centres undefined)	i	/	/	/	/	i
COCCCN1CN(Cc2ccco2)CNC1=S	i	-8%	2%	-25%	0%	i
CC1(C)CC2(C)CC(=O)C1C(C(=O)O)C2C(=O)O (centres undefined)	i	/	/	/	/	i
COC(=O)c1ccc(OCCOCCOc2cccc3ccc(C)nc23)cc1	15µM*	1%	-14%	-20%	1%	i
CCN(CC)S(=O)(=O)c1csc(C(=O)Nc2ccccn2)c1	23µM*	3%	29%	0%	4%	i
S=C(NCC1CCCO1)Nc1cccc2ccccc12 (centres undefined)	i	27%	?	7.1µM*	3%	i
COc1ccccc1Nc1nc(N)nc(-c2cc3ccccc3o2)n1	?	?	?	-16%	?	i
COc1ccccc1C(CC(=O)Nc1ccc(Cl)cc1)c1ccc(OC(C)C)cc1 (centres undefined)	?	-2%	-25%	-1%	-3%	i
CCOC(=O)c1nnn(-c2nc(OC)nc(N3CCCCC3)n2)c1-c1ccccc1	/	/	-21%	38%	/	/
CC(=O)[C@]1(O)Cc2c(O)c3c(c(O)c2[C@@H](O[C@H]2C[C@H](N)[C@H](O)[C@H](C)O2)C1)C(=O)c1ccccc1C3=O	1.8µM*	-219%	-68%	?	2%	0.073µM*
COCOc1cc(OC)ccc1C(=O)/C=C/c1cccc(C(F)(F)F)c1	/	/	-11%	5%	/	/
CCn1cc2nc(SCC(=O)Nc3ccc(OC)c(OC)c3)n(Cc3ccc(OC)cc3)c(=O)c2n1	i	-8%	-26%	-55%	6%	i
COc1cccc(-c2oc3ccc(C)cc3c(=O)c2O)c1	i	/	/	/	/	i
CCNc1nc(-c2sc(NC(=O)C(C)(C)C)nc2C)c(-n2cc(-c3ccccc3)nn2)s1	18µM*	/	/	/	/	?
Cc1ccc2c(c1)cc1c(=O)n(Cc3ccccc3Cl)nc(C)n12	?	/	/	/	/	i
CC1=NOC(=O)/C1=C\c1ccc(-c2cccc(Cl)c2)o1	?	?	?	?	16µM*	i
N#Cc1c(NC(=O)CN2CCOCC2)oc(-c2ccccc2)c1-c1ccccc1	i	-4%	7%	-12%	4%	i
O=c1nc(/C=C/c2cccn2-c2ccc([N+](=O)[O-])cc2)cc(C(F)(F)F)[nH]1	i	-6%	3%	5%	-8%	i
SMILES	KB-V1 cytotox	SW480 rereplic	Gal4-VP16 FLuc	RORg inh	MCF10A rereplic	KB-3-1 tox
CC/C=C1/OC(=O)c2ccccc21	/	/	-16%	13%	/	/
Cc1cc(C)nc(NN=C(c2ccccc2)c2ccccc2)n1	i	10µM*	?	7.9µM*	?	i
CCOC(=O)C1(C)CCCN(C(=O)c2c(F)cccc2F)C1 (centres undefined)	i	/	/	/	/	i
O=C1C2CC=CCC2C(=O)N1c1n[nH]c(Cc2ccccc2)n1 (centres undefined)	i	2%	-4%	-26%	7.3µM*	i
COc1ccc(-c2c(C#N)c(SCC(=O)c3cc4ccccc4oc3=O)nc(C)c2C(=O)Nc2ccccc2)cc1	?	21µM*	?	-36%	5.2µM*	18µM*
COc1ccccc1Cn1c(=S)[nH]c2cc(C(=O)NC(C)C)ccc2c1=O	i	?	-10%	0%	1%	i
COc1cccc(C#Cc2c(C=O)n(C)c3ccccc23)c1	?	2.3µM*	/	/	?	i
COc1ccc(C2=NOC(C(=O)Nc3cccnc3)C2)cc1 (centres undefined)	i	-2%	-20%	19%	1%	i
Cc1nc(SCC(=O)c2cc3ccccc3oc2=O)c(C#N)c(-c2ccccc2)c1C(=O)Nc1ccccc1	?	7.3µM*	?	-33%	?	i
CCOC(=O)CC(=O)CSc1nc(-c2ccc3c(c2)OCO3)cc(C(F)(F)F)c1C#N	i	?	?	-35%	6.3µM*	i
COc1cc(NC(=O)COc2ccc(-n3ccnc3)cc2)cc(OC)c1	?	7%	5%	7%	4%	?
COCCNC(=O)C(c1cccs1)N(C(=O)Cn1nnc2ccccc21)c1ccccc1 (centres undefined)	i	-5%	/	3%[0.365 µM]	-1%	i
Cc1nnc(NC(=O)c2cc3ccccc3o2)s1	i	-22%	4%	?	?	i
COc1c(O)ccc(/C=N/NC(=O)c2ccc3c(c2)OCCO3)c1[N+](=O)[O-]	i	6%	1.6µM*	1.1µM*	-11%	i
Cc1nnc2n(Cc3ccccc3)c(=O)c3c4c(sc3n12)CCCC4	/	/	?	11µM*	/	/
COC1(OC)C(=N/O)/C(=N\O)CCC1O (centres undefined)	i	13%	1%	-14%	16µM*	i
COc1ccccc1N1CCN(C(=O)[C@@H]2CCCN2C2=NS(=O)(=O)c3ccccc32)CC1	i	/	/	/	/	i
CCC(C)NC(=O)C1CCN(C(=O)c2ccc(-n3ccc4ccccc43)s2)CC1 (centres undefined)	i	/	/	/	/	i
CCN(C(=O)COC(=O)CCOc1ccc(C(C)(C)C)cc1)c1c(N)n(Cc2ccccc2)c(=O)[nH]c1=O	i	0%	/	/	23µM*	26µM*
CCC(=O)c1ccc(N2CCN(C(=O)Cc3ccccc3)CC2)c(F)c1	?	4%	?	?	-5%	i
